This passage reports growth results from PubChem BioAssay (NCI).

The structures appear in SMILES notation. Compounds without any hit were thinned out: in the full panel of roughly 83,000, 20% have a hit.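 Percent growth is the endpoint: 0 to 100 indicates growth inhibition (40 means 60% inhibition), 0 means no net growth, and negative values indicate cell death.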 A number with no mark means an inactive call. The source made the active and inactive calls. Rule for the calls: active = growth percent below 10; inactive = the rest.

What all share (test): NCI-60 one-dose screen, 48 h (100 = growth as untreated, 0 = no growth, -100 = all killed)
For one test, the system named is NCI-H226 lung. Particulars: 10 µM unless noted.
The next test concerns NCI-H322M lung. Particulars: 10 µM unless noted.
Another test deals with HOP-62 NSCLC. Particulars: 10 µM unless noted.
The next test has as its system NCI-H460 lung. Particulars: 10 µM unless noted.
The test system of the next test is HOP-92 NSCLC. Particulars: 10 µM.
The next test has as its system NCI-H522 lung. Particulars: 10 µM unless noted.
In another test the test system is A549/ATCC NSCLC. To be noted: 10 µM unless noted.
The next test deals with 786-0 renal. To be noted: 10 µM unless noted.
Another test concerns COLO 205 colon. To be noted: 10 µM unless noted.
In a further test the test system is DU-145 prostate. Particulars: 10 µM unless noted.
The test system of a further test is K-562 leukemia. To be noted: 10 µM unless noted.
Another test relates to MALME-3M melanoma. Particulars: 10 µM unless noted.
Another test concerns MDA-MB-231 breast. Particulars: 10 µM unless noted.
The next test concerns RXF 393 renal. To be noted: 10 µM unless noted.
For a further test, the system named is SF-268 CNS. Particulars: 10 µM unless noted.
Another test has as its system SF-295 CNS. To be noted: 10 µM unless noted.
A further test concerns SF-539 CNS. To be noted: 10 µM unless noted.
A further test deals with UACC-257 melanoma. Particulars: 10 µM unless noted.
In a further test the test system is M14 melanoma. To be noted: 10 µM unless noted.
The next test deals with NCI-H23 lung. Particulars: 10 µM unless noted.

Regarding `Cc1ccc(CSc2nc(-c3ccc(Cl)cc3)c(C#N)c(N3CCNCC3)n2)cc1`, the growth with NCI-H226 lung was 90.2%; with NCI-H322M lung, 89%; in the test on HOP-62 NSCLC it was 80.3%; in the test with NCI-H460 lung, 88.6%; in the test with HOP-92 NSCLC it was 15.9%; in the test with NCI-H522 lung, 95%. In addition, the growth in the test with A549/ATCC NSCLC was 81.2%; in the test on 786-0 renal it was 66.8%; in the test on COLO 205 colon, 109%; in the test with DU-145 prostate it was 82.6%; in the test with K-562 leukemia it was 3.43% (active); in the test with MALME-3M melanoma, 96.3%. Besides, the growth is 77.2% with MDA-MB-231 breast; 67.8% in the test on RXF 393 renal; 79.6% in the test with SF-268 CNS; 95.4% in the test with SF-295 CNS; 80.9% in the test on SF-539 CNS; 99.4% in the test with UACC-257 melanoma. Also, the growth in the test on M14 melanoma is 98.1%.

In the case of `O=c1[nH]c(Sc2sc3ccc(Cl)cc3c2CBr)nc(=S)[nH]1`, the growth with NCI-H226 lung is 55.1%; in the test with NCI-H322M lung, 39.7%; in the test with HOP-62 NSCLC, 28.2%; with NCI-H460 lung it was 21.5%; in the test on HOP-92 NSCLC it was 1.66% (active); in the test on A549/ATCC NSCLC it was 39.8%. Moreover, the growth is 51% in the test on 786-0 renal; 108% with COLO 205 colon; 33.9% with DU-145 prostate; 12% with K-562 leukemia; 27.4% with MALME-3M melanoma; 35.9% in the test with MDA-MB-231 breast. The growth in the test with RXF 393 renal was 9.12% (active); in the test on SF-268 CNS, 48.9%; in the test with SF-295 CNS, 23%; in the test with SF-539 CNS, 32.1%; in the test on UACC-257 melanoma, 44.1%; in the test with M14 melanoma, 27.6%.

In the case of `COc1ccc(-c2nc(C(Cl)Cl)nc3cc(-c4ccccc4)nn23)cc1`, the growth was 63.2% with NCI-H226 lung; -33.8% (active) in the test with NCI-H322M lung; -11.5% (active) in the test on HOP-62 NSCLC; -75.9% (active) in the test on NCI-H460 lung; -14.8% (active) in the test with HOP-92 NSCLC; -59.4% (active) in the test on NCI-H522 lung. Further, the growth in the test on A549/ATCC NSCLC is -42.9% (active); in the test with 786-0 renal, 68.8%; in the test with COLO 205 colon, -74.6% (active); with DU-145 prostate, -26.7% (active); in the test with K-562 leukemia, 7.86% (active); in the test with MALME-3M melanoma, -44.9% (active). The growth in the test on MDA-MB-231 breast was 6.65% (active); in the test on RXF 393 renal it was -82.1% (active); in the test on SF-268 CNS, 14.2%; in the test on SF-295 CNS it was 9.62% (active); in the test with SF-539 CNS, 35.5%; in the test with UACC-257 melanoma, 4.58% (active). The growth in the test with M14 melanoma is -69% (active).

On to `O=C(CCn1c[n+](CC(=O)c2ccc(F)cc2)c2ccccc21)Nc1cccc2cccnc12`, for which the growth in the test on NCI-H23 lung is 83.4%; in the test on NCI-H226 lung, 78.1%; with NCI-H322M lung it was 93.9%; in the test with HOP-62 NSCLC, 85.7%; with NCI-H460 lung, 88.3%; with A549/ATCC NSCLC, 102%. The growth with 786-0 renal is 102%; with COLO 205 colon, 55.7%; in the test on DU-145 prostate, 96.6%; with K-562 leukemia, 58.5%; in the test on MDA-MB-231 breast, 57.4%; in the test on RXF 393 renal it was 92.7%. The growth is 78.6% in the test on SF-268 CNS; 99.2% with SF-295 CNS; 89.6% in the test with SF-539 CNS; 47.6% with UACC-257 melanoma; 79.8% in the test on M14 melanoma.

For `COc1ccc(/C=C(\C#N)C(=O)N2c3ccccc3Sc3ccc(SC)cc32)cc1F`, the growth with NCI-H23 lung is 91.4%; in the test on NCI-H226 lung, 88.8%; in the test on NCI-H322M lung, 90%; in the test on HOP-62 NSCLC it was 97%; in the test on NCI-H460 lung it was 94.4%; in the test with A549/ATCC NSCLC it was 85.7%. Further, the growth with 786-0 renal is 84.4%; in the test on COLO 205 colon, 111%; in the test on DU-145 prostate it was 97.3%; with K-562 leukemia, 80.8%; with MDA-MB-231 breast it was 84.7%; in the test with RXF 393 renal, 100%. In addition, the growth in the test on SF-268 CNS was 91.8%; in the test on SF-295 CNS it was 104%; in the test with SF-539 CNS, 96.7%; with UACC-257 melanoma it was 93.1%; with M14 melanoma, 105%.

Regarding `C[C@H]1c2[nH]c3ccccc3c2C[C@H]2C(=O)N(CCCCCCC(=O)NO)CC(=O)N21`, the growth in the test on NCI-H226 lung is 94.6%; with NCI-H322M lung, 84.9%; with HOP-62 NSCLC, 88.7%; in the test on NCI-H460 lung, 82.7%; with HOP-92 NSCLC it was 67.6%; in the test with NCI-H522 lung, 65.6%. In addition, the growth in the test with A549/ATCC NSCLC is 98%; with 786-0 renal it was 92%; with COLO 205 colon it was 90.3%; in the test on DU-145 prostate it was 95.2%; with K-562 leukemia, 57.3%; with MALME-3M melanoma, 41.4%. Besides, the growth with MDA-MB-231 breast was 78.5%; in the test on RXF 393 renal, 93%; in the test on SF-268 CNS it was 90.1%; with SF-295 CNS, 93.6%; in the test with SF-539 CNS, 73.2%; in the test with UACC-257 melanoma, 63%. Also, the growth in the test with M14 melanoma is 91.4%.

Turning to `CCCC(=O)NC(c1cccnc1)c1cc(C(C)(C)C)c2cccnc2c1O` (stereo not drawn), the growth in the test with NCI-H226 lung was 12.7%; with NCI-H322M lung, 33.6%; in the test with HOP-62 NSCLC it was 25.9%; with NCI-H460 lung it was 3.55% (active); with HOP-92 NSCLC, 50.5%; with NCI-H522 lung it was 7.22% (active). In addition, the growth in the test on A549/ATCC NSCLC is 18.2%; in the test with 786-0 renal, 2.54% (active); with COLO 205 colon it was 20.3%; in the test on DU-145 prostate, 31.8%; in the test with K-562 leukemia, 12.5%; in the test on MALME-3M melanoma, 25%. Also, the growth with MDA-MB-231 breast was 34.6%; in the test with RXF 393 renal, 53.6%; in the test on SF-268 CNS, 24.2%; with SF-295 CNS it was 17%; in the test on SF-539 CNS, 13.4%; in the test on UACC-257 melanoma, 4.98% (active). Further, the growth in the test with M14 melanoma is 3.19% (active).
